# From PubChem BioAssay (NCATS)
# Inconclusive results are not listed. Values without a mark were called inactive. Activity calls are given as the source filed them. Calls come from the whole dose curve; as a rule, active = well fitted curve in the direction sought with a large enough effect; inconclusive = small, poorly fitted or top-dose-only effect, or another doubt; inactive = no such curve, though single readings can be large; an effect the other way counts as inactive or inconclusive.
# Tests used:
# [1] = Quantitative High-Throughput drug screen in 47 multiple myeloma cell lines against the NCATS MIPE library collection: JIM3_ECACC cell viability assay (AID 1918963; note: nearly all actives have a fitted effect of over 35% in size)
# Method in brief: (§1)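 Approved and investigational drugs from MIPE 4.0 were added by pin tool to 500 cells per well. After 48 hours at 37C, ATP-based CellTiter-Glo luminescence indicated remaining viability.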
# [2] = Quantitative High-Throughput drug screen in 47 multiple myeloma cell lines against the NCATS MIPE library collection: JIM1_ECACC cell viability assay (AID 1918964)
# Method in brief: (§2)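 CellTiter-Glo ATP luminescence gave viability after 48 h compound treatment at 37C of 500 multiple myeloma cells per well. Normalisation used DMSO-only wells as 100% and media-only wells as 0% viability; primary qHTS of approved and investigational drugs.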
# [3] = Quantitative High-Throughput drug screen in 47 multiple myeloma cell lines against the NCATS MIPE library collection: INA6_PLB cell viability assay (AID 1918965; note: nearly all actives have a fitted effect of over 55% in size)
# Method in brief: (§3)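 Inhibition of cell viability is measured here. Each line was plated at 500 cells per well, treated with MIPE 4.0 drugs, kept 48 hours at 37C, then assayed for ATP content by CellTiter-Glo luminescence.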
# [4] = Quantitative High-Throughput drug screen in 47 multiple myeloma cell lines against the NCATS MIPE library collection: JJN3_DSMZ cell viability assay (AID 1918966; note: nearly all actives have a fitted effect of over 50% in size)
# Method in brief: as §2
# [5] = Quantitative High-Throughput drug screen in 47 multiple myeloma cell lines against the NCATS MIPE library collection: H1112_PLB cell viability assay (AID 1918967; note: nearly all actives have a fitted effect of over 30% in size)
# Method in brief: as §2
# [6] = Quantitative High-Throughput drug screen in 47 multiple myeloma cell lines against the NCATS MIPE library collection: Karpas25_ECACC cell viability assay (AID 1918968; note: nearly all actives have a fitted effect of over 35% in size)
# Method in brief: as §2
# [7] = Quantitative High-Throughput drug screen in 47 multiple myeloma cell lines against the NCATS MIPE library collection: KMS27_JCRB cell viability assay (AID 1918970); note: nearly all actives have a fitted effect of over 30% in size
# Method in brief: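 Viability inhibition screen, 48 h compound exposure, luminescent ATP read-out.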
# [8] = Quantitative High-Throughput drug screen in 47 multiple myeloma cell lines against the NCATS MIPE library collection: KMS12BM_JCRB cell viability assay (AID 1918971); note: nearly all actives have a fitted effect of over 35% in size
# Method in brief: as §1
# [9] = Quantitative High-Throughput drug screen in 47 multiple myeloma cell lines against the NCATS MIPE library collection: KMS20_JCRB cell viability assay (AID 1918973); note: nearly all actives have a fitted effect of over 45% in size
# Method in brief: as §2
# [10] = Quantitative High-Throughput drug screen in 47 multiple myeloma cell lines against the NCATS MIPE library collection: KMS26_JCRB cell viability assay (AID 1918975); note: nearly all actives have a fitted effect of over 45% in size
# Method in brief: as §1
# [11] = Quantitative High-Throughput drug screen in 47 multiple myeloma cell lines against the NCATS MIPE library collection: NCIH929_DSMZ cell viability assay (AID 1918978); note: nearly all actives have a fitted effect of over 35% in size
# Method in brief: (§4)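 ATP-based luminescence (CellTiter-Glo, 5 min RT incubation) quantified surviving cells following two days' treatment with MIPE 4.0 agents at 37 °C, 5% CO2.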
# [12] = Quantitative High-Throughput drug screen in 47 multiple myeloma cell lines against the NCATS MIPE library collection: OCIMY1_PLB cell viability assay (AID 1918979); note: nearly all actives have a fitted effect of over 35% in size
# Method in brief: as §4
# [13] = Quantitative High-Throughput drug screen in 47 multiple myeloma cell lines against the NCATS MIPE library collection: MM1R_ATCC cell viability assay (AID 1918981); note: nearly all actives have a fitted effect of over 35% in size
# Method in brief: as §4
# [14] = Quantitative High-Throughput drug screen in 47 multiple myeloma cell lines against the NCATS MIPE library collection: LP1_DSMZ cell viability assay (AID 1918982); note: nearly all actives have a fitted effect of over 35% in size
# Method in brief: as §4
# [15] = Quantitative High-Throughput drug screen in 47 multiple myeloma cell lines against the NCATS MIPE library collection: KMS12PE_JCRB cell viability assay (AID 1918972); note: nearly all actives have a fitted effect of over 30% in size
# Method in brief: as §3
# [16] = Quantitative High-Throughput drug screen in 47 multiple myeloma cell lines against the NCATS MIPE library collection: MOLP8_DSMZ cell viability assay (AID 1918977); note: nearly all actives have a fitted effect of over 45% in size
# Method in brief: as §4
# [17] = Quantitative High-Throughput drug screen in 47 multiple myeloma cell lines against the NCATS MIPE library collection: MM1S_ATCC cell viability assay (AID 1918980); note: nearly all actives have a fitted effect of over 45% in size
# Method in brief: as §4
# [18] = Quantitative High-Throughput drug screen in 47 multiple myeloma cell lines against the NCATS MIPE library collection: MMM1_PLB cell viability assay (AID 1918976); note: nearly all actives have a fitted effect of over 35% in size
# Method in brief: as §4
# [19] = Quantitative High-Throughput drug screen in 47 multiple myeloma cell lines against the NCATS MIPE library collection: KMS21BM_JCRB cell viability assay (AID 1918974); details: ATP luminescence, 48 h; viability: at 45.8 µM (top of the series) unless noted
# Method in brief: as §2
# Potency is the fitted concentration of half-maximal effect.
SMILES,Potency [1],Potency [2],Potency [3],Potency [4],Potency [5],Potency [6],Potency [7],Potency [8],Potency [9],Potency [10],Potency [11],Potency [12],Potency [13],Potency [14],Potency [15],Potency [16],Potency [17],Potency [18],Potency [19]
Cc1coc2c1C(=O)C(=O)c1c-2ccc2c1CCCC2(C)C,6.62 µM (active),inactive,16.6 µM (active),11.8 µM (active),8.33 µM (active),8.33 µM (active),0.166 µM (active),5.26 µM (active),9.35 µM (active),2.96 µM (active),13.2 µM (active),16.6 µM (active),18.7 µM (active),4.18 µM (active),–,–,–,–,–
COc1cc2ncnc(Nc3ccc(F)c(Cl)c3)c2cc1NC(=O)C=CCN1CCCCC1,6.62 µM (active),10.5 µM (active),3.72 µM (active),20.9 µM (active),8.33 µM (active),2.96 µM (active),4.18 µM (active),18.7 µM (active),2.96 µM (active),18.7 µM (active),4.69 µM (active),26.4 µM (active),16.6 µM (active),–,1.87 µM (active),18.7 µM (active),13.2 µM (active),–,–
COc1cc(-c2nn(C3CCC(N4CCN(C(C)=O)CC4)CC3)c3ncnc(N)c23)ccc1NC(=O)c1cc2ccccc2n1C (configuration not stated),2.35 µM (active),0.235 µM (active),2.96 µM (active),7.43 µM (active),0.0833 µM (active),–,–,10.5 µM (active),–,14.8 µM (active),–,7.43 µM (active),5.9 µM (active),–,–,10.5 µM (active),5.9 µM (active),16.6 µM (active),–
O=C(C=Cc1c(C(=O)O)[nH]c2cc(Cl)cc(Cl)c12)Nc1ccccc1,inactive,inactive,inactive,inactive,inactive,–,inactive,inactive,inactive,inactive,–,inactive,inactive,–,inactive,–,inactive,–,–
Cn1c(=O)n(-c2ccc(C(C)(C)C#N)cc2)c2c3cc(-c4cnc5ccccc5c4)ccc3ncc21,0.132 µM (active),0.0209 µM (active),0.0166 µM (active),0.148 µM (active),–,0.0105 µM (active),–,0.0132 µM (active),0.372 µM (active),0.209 µM (active),–,0.0662 µM (active),0.118 µM (active),–,0.0526 µM (active),0.0166 µM (active),0.296 µM (active),0.209 µM (active),–
CN1CCN(Cc2ccc(NC(=O)Nc3ccc(Oc4cc(NC(=O)C5CC5)ncn4)cc3)cc2C(F)(F)F)CC1,0.148 µM (active),–,0.132 µM (active),0.264 µM (active),–,0.118 µM (active),–,–,0.132 µM (active),0.418 µM (active),0.132 µM (active),1.18 µM (active),0.332 µM (active),0.372 µM (active),inactive,0.332 µM (active),0.332 µM (active),0.372 µM (active),–
Cc1ccc(S(=O)(=O)Nc2cc(Cl)ccc2C(=O)Nc2nc(-c3ccccc3)cs2)cc1,5.26 µM (active),–,8.33 µM (active),18.7 µM (active),–,5.26 µM (active),–,16.6 µM (active),–,18.7 µM (active),–,–,–,9.35 µM (active),2.64 µM (active),20.9 µM (active),14.8 µM (active),7.43 µM (active),–
Cc1ccc(C(N)=O)cc1Nc1nccc(-c2cn(C(C)C)c3cnccc23)n1,5.26 µM (active),2.35 µM (active),–,–,3.32 µM (active),3.72 µM (active),3.32 µM (active),–,4.18 µM (active),10.5 µM (active),–,–,8.33 µM (active),8.33 µM (active),5.9 µM (active),4.69 µM (active),–,16.6 µM (active),0.935 µM (active)
O=C(O)[C@H](Cc1c[nH]c2ccccc12)N1C(=O)c2ccccc2C1=O,inactive,inactive,–,–,–,inactive,–,–,inactive,inactive,54 µM (active),inactive,–,inactive,inactive,inactive,–,–,inactive
CC[C@@H]1C(=O)N(C)c2cnc(Nc3ccc(C(=O)NC4CCN(C)CC4)cc3OC)nc2N1C1CCCC1,0.0235 µM (active),–,0.0833 µM (active),7.43 µM (active),–,4.69 µM (active),–,0.0235 µM (active),6.62 µM (active),3.72 µM (active),2.35 µM (active),0.469 µM (active),1.18 µM (active),–,1.66 µM (active),4.69 µM (active),4.18 µM (active),13.2 µM (active),–
Cc1nc2cnc3ccc(C#Cc4cccnc4)cc3c2n1-c1ccc(C(C)(C)C#N)cc1,0.148 µM (active),–,0.0833 µM (active),0.935 µM (active),–,0.0264 µM (active),–,–,0.0148 µM (active),1.32 µM (active),–,1.48 µM (active),0.166 µM (active),0.0833 µM (active),–,–,0.0743 µM (active),–,–
